PubChem BioAssay (Tox21)
Several values for one entry are separate records, joined by “and”; a condition that tells them apart may be missing. Equal values may be shown once. Inconclusive results are not listed. A call without a number means that no potency is given here. Where a structure was tested more than once in an assay, its records may differ in their call. Activity calls are given as the source filed them. Unless noted, calls follow the shape of the dose curve; as a rule, active = well fitted curve in the direction sought with a large enough effect in the repeat runs; inconclusive = weak or mixed curves; inactive = no such curve, though single readings can be large; an effect the other way counts as inactive or inconclusive.

Legend:
[1] = qHTS assay to identify small molecule antagonists of the retinoid acid receptor (RAR) signaling pathway - cell viability counter screen (AID 1159551); also: nearly all actives have a fitted effect of over 35% in size; also: potency is read from the fitted curve at half-maximal effect
Summary of the method: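 C3RL4 cells were seeded overnight at 37 C, then treated with compounds plus 1 uM (final) retinol for 6 h at 37 C. Viability was read as ATP by CellTiter-Glo luminescence after 30 min at room temperature.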

[2] = qHTS assay to identify small molecule antagonists of the retinoic acid receptor (RAR) signaling pathway (AID 1159552; also: nearly all actives have a fitted effect of over 50% in size; also: potency is read from the fitted curve at half-maximal effect)
Summary of the method: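 Using a RARE-driven luciferase construct in C3RL4 cells, retinol at 1 uM final provided the agonist stimulus while compounds were co-applied. After 6 hours at 37 C, luminescence was recorded to flag inhibitors of retinol signaling.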

[3] = qHTS assay to identify small molecule agonists of the retinoic acid receptor (RAR) signaling pathway (AID 1159553); conditions: C3RL4 RARE luciferase reporter, agonist, 6 h; activation: at 73.3 µM (top of the series) unless noted; also: potency is read from the fitted curve at half-maximal effect
Summary of the method: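 C3RL4 cells carrying a RARE luciferase reporter were plated overnight at 37 C, then exposed to compounds in DMSO for 6 hr at 37 C and 5% CO2. Luminescence was read 30 min after luciferase reagent addition at room temperature.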

[4] = qHTS assay to identify small molecule antagonists of the estrogen related receptor (ERR) signaling pathway from Tox21 library - cell viability counter screen (AID 1224834); also: nearly all actives have a fitted effect of over 30% in size; also: potency is read from the fitted curve at half-maximal effect
Summary of the method: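 ERR reporter cells were plated 6 h before compound addition, then exposed to test compounds in DMSO for 17.5 h at 37 C. Viability was read as CellTiter-Fluor fluorescence after a 30-minute incubation at 37 C.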

[5] = molecular target: Luciferin 4-monooxygenase (Photinus pyralis) (UniProt P08659); experiment: qHTS assay to identify small molecule inhibitors of firefly luciferase (AID 1224835); also: nearly all actives have a fitted effect of over 25% in size; also: potency is read from the fitted curve at half-maximal effect
Sequence of Luciferin 4-monooxygenase (Photinus pyralis) (P08659 whole entry, looked up): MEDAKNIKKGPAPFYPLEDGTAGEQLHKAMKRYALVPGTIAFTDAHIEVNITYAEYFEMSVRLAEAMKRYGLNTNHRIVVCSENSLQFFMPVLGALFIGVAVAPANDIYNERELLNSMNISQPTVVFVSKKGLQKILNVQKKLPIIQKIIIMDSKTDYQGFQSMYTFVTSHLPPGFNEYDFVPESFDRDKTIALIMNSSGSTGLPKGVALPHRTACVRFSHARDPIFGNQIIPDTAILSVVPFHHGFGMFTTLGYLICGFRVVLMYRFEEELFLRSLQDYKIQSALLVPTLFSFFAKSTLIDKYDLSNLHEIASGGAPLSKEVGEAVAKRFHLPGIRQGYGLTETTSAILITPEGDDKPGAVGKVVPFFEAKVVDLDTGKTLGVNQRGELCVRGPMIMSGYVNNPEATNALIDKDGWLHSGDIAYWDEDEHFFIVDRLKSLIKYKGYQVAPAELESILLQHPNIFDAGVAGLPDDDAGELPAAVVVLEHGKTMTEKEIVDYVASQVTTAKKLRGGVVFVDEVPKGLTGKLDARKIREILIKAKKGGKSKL
Summary of the method: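 Inhibition of purified Photinus luciferase is measured by luminescence. Substrate levels (D-luciferin, ATP) sit at their KM values. Each compound is tested in a concentration series.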

[6] = qHTS assay to identify small molecule agonists of the constitutive androstane receptor (CAR) signaling pathway - cell viability counter screen (AID 1224836); also: nearly all actives have a fitted effect of over 45% in size; also: potency is read from the fitted curve at half-maximal effect
Summary of the method: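 Multiplexed viability check: HepG2-CYP2B6-hCAR cells, 15-point compound dosing, 0.75 uM PK11195 final, 23 h at 37 C, CellTiter-Fluor fluorescence.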

[7] = qHTS assay to identify small molecule antagonists of the constitutive androstane receptor (CAR) signaling pathway - cell viability counter screen (AID 1224837); also: nearly all actives have a fitted effect of over 45% in size; also: potency is read from the fitted curve at half-maximal effect
Summary of the method: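 HepG2 cells stably expressing hCAR and a CYP2B6-2.2kb reporter were plated and pre-incubated 4 hr at 37 C/5% CO2, then given compounds at 15 concentrations plus 50 nM CITCO (final). After 23 hr, viability was read by CellTiter-Fluor fluorescence.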

[8] = molecular target: Nuclear receptor subfamily 1 group I member 3 (Homo sapiens) (UniProt Q14994); experiment: qHTS assay to identify small molecule antagonists of the constitutive androstane receptor (CAR) signaling pathway (AID 1224838); also: nearly all actives have a fitted effect of over 40% in size; also: potency is read from the fitted curve at half-maximal effect
Sequence of Nuclear receptor subfamily 1 group I member 3 (Homo sapiens) (Q14994 whole entry, looked up): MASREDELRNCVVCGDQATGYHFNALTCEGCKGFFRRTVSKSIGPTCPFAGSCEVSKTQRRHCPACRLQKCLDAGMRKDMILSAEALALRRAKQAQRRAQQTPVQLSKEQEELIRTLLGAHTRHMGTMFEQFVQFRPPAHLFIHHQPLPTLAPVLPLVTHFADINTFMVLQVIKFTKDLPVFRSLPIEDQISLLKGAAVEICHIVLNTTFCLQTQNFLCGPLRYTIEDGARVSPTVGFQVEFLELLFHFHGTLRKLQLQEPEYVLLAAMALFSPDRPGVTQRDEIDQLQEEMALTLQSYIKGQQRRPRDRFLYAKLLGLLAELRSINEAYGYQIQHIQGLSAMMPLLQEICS
Summary of the method: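 HepG2 cells stably co-transfected with hCAR and a CYP2B6-2.2kb luciferase reporter were seeded 4 h before compound addition at 15 concentrations. Cells were stimulated with 50 nM CITCO (final) for 24 h at 37 C; luciferase luminescence was then read.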

[9] = molecular target: Nuclear receptor subfamily 1 group I member 3 (Homo sapiens) (UniProt Q14994); experiment: qHTS assay to identify small molecule agonists of the constitutive androstane receptor (CAR) signaling pathway (AID 1224839); also: nearly all actives have a fitted effect of over 15% in size; also: potency is read from the fitted curve at half-maximal effect;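 as to activation: HepG2 cells stably carrying human CAR and a CYP2B6 luciferase reporter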
Summary of the method: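 Using human hepatoma HepG2 cells engineered with hCAR and a CYP2B6-2.2kb reporter, 15-concentration compound series were incubated 24 h alongside PK11195 at 0.75 uM final, with luminescence quantified afterwards.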

[10] = qHTS assay to identify small molecule antagonists of the estrogen related receptor signaling pathway with the pleiotropic PPARgamma coactivator (PGC) from Tox21 10K library - cell viability counter screen (AID 1224840; active = well fitted cell-killing curve with a large enough effect in the repeat runs, not every such curve was filed as active; also: nearly all actives have a fitted effect of over 40% in size; also: potency is read from the fitted curve at half-maximal effect)
Summary of the method: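 PGC/ERR cells were seeded at 2,000 cells/well and left 6 hours at 37 C/5% CO2 before pin-tool addition of compounds in DMSO. After 17.5 hours at 37 C, CellTiter-Fluor was added and fluorescence read 30 minutes later.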

[11] = qHTS assay to identify small molecule antagonists of the estrogen related receptor signaling pathway with the pleiotropic PPARgamma coactivator (PGC) from Tox21 10K library (AID 1224841; call rule not given here; also: actives are mostly falling curves and most rising ones were filed inactive; nearly all actives have a fitted effect of over 50% in size; also: potency is read from the fitted curve at half-maximal effect)
Summary of the method: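 PGC/ERR reporter cells were seeded at 2,000 cells/well and held 6 hours at 37 C/5% CO2 before pin-tool addition of compounds in DMSO. After 18 hours at 37 C, One-Glo was added and luminescence read after 30 minutes at room temperature.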

[12] = qHTS assay to identify small molecule agonists of the estrogen related receptor signaling pathway with the pleiotropic PPARgamma coactivator (PGC) from Tox21 10K library (AID 1224842); also: nearly all actives have a fitted effect of over 15% in size
Summary of the method: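 Luminescence from One-Glo (30 min, room temperature) measured after PGC/ERR cells had 18 h at 37 C with pinned compound (23 nL in DMSO). Cells had been seeded at 2,000 per well and pre-incubated 6 h.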

[13] = qHTS assay to identify small molecule agonists of the hypoxia (HIF-1) signaling pathway - cell viability counter screen (AID 1224844; calls by dose curve; also: nearly all actives have a fitted effect of over 50% in size; also: potency is read from the fitted curve at half-maximal effect)
Summary of the method: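 HRE-bla ME-180 cells in medium with 0.5% dialyzed FBS were preincubated 5 hrs at 37C, exposed to compounds for 17 hrs, then viability was read as CellTiter-Glo luminescence after 30 min at room temperature, in the reporter wells.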

[14] = molecular target: Thyrotropin receptor (Homo sapiens) (UniProt P16473); experiment: qHTS assay to identify small molecule agonists of the thyroid stimulating hormone receptor (TSHR) signaling pathway (AID 1224843; calls by dose curve; also: nearly all actives have a fitted effect of over 45% in size)
Sequence of Thyrotropin receptor (Homo sapiens) (P16473 whole entry, looked up): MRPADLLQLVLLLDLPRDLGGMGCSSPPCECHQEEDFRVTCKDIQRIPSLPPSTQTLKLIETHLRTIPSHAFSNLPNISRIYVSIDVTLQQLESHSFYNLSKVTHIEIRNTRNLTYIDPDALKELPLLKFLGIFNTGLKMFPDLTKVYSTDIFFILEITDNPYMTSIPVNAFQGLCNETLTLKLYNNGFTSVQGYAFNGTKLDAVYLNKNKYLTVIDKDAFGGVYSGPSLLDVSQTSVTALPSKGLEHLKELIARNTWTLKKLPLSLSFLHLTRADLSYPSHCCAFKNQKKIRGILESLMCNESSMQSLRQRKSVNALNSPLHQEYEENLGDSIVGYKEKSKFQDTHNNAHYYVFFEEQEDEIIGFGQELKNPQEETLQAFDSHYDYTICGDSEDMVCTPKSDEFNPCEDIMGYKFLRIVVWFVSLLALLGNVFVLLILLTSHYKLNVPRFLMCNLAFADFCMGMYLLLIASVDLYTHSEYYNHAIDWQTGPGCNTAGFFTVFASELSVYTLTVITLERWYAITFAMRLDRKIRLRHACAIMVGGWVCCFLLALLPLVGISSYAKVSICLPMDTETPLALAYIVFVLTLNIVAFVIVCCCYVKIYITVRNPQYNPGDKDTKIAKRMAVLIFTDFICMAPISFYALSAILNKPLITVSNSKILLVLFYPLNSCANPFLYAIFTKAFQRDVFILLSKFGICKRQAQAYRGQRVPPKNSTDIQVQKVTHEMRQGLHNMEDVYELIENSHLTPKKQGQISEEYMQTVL
Summary of the method: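 Screening of the Tox21 10K collection used HEK293 cells engineered with TSHR at 800 cells per well. After a 30-min room-temperature compound exposure, HTRF cAMP reagents were added and fluorescence recorded 1 h later.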

Structure (SMILES) | Potency [1] | Potency [2] | Potency [3] | Potency [4] | Potency [5] | Potency [6] | Potency [7] | Potency [8] | Potency [9] | Potency [10] | Potency [11] | Potency [12] | Potency [13] | Potency [14]
COc1ccc(C=O)cc1OC | inactive | inactive | inactive | inactive | inactive | inactive | inactive | inactive | inactive | inactive | inactive | inactive | inactive | –
CCCCCCCCCc1ccc(O)cc1 | inactive | inactive | 19.5 µM (active) | 61.8 µM (active) | inactive | inactive | inactive | inactive | – | – | – | – | 39.3 µM (active) and 54.9 µM (active) | inactive
CC1(C)C(C(=O)OC(C#N)c2cccc(Oc3ccccc3)c2)C1(C)C (stereo not given) | inactive | inactive | inactive | inactive | inactive | inactive | inactive | inactive | 12.3 µM (active) and 24.3 µM (active) | inactive | 27.5 µM (active) | inactive | inactive | –
Nc1ccc2ccccc2c1 | inactive | inactive | 33.2 µM (active) | inactive | inactive | – | inactive | inactive | 52.6 µM (active) and 48.6 µM (active) | inactive | inactive | inactive | inactive | –
CCCCOCC1CO1 (stereo not given) | inactive | inactive | inactive | inactive | inactive | inactive | inactive | inactive | inactive | inactive | inactive | inactive | inactive | inactive
CC(C)(c1ccc(OCC2CO2)cc1)c1ccc(OCC2CO2)cc1 (stereo not given) | inactive | inactive | inactive | inactive | – | – | inactive | inactive | inactive | inactive | 69.5 µM (active) and inactive | inactive | – | inactive
O=C1C(Cl)=C(Cl)C(=O)c2ccccc21 | 21.8 µM (active) and 24.3 µM (active) | 21.8 µM (active) and 19.3 µM (active) | – | 61.3 µM (active) and 54.5 µM (active) | 5.66 µM (active) and 5.64 µM (active) | – | inactive | – | – | inactive | 34.5 µM (active) and 19.3 µM (active) | inactive | 7.79 µM (active) | –
CC(C)CON=O | inactive | inactive | inactive | inactive | – | – | inactive | inactive | inactive | inactive | – | – | inactive | inactive
CCCCCCCC[N+](C)(CCCCCCCC)CCCCCCCC | 27.3 µM (active) and 61.2 µM (active) | 4.85 µM (active) and 9.7 µM (active) and 13.7 µM (active) | – | 17.2 µM (active) and 1.72 µM (active) and 21.7 µM (active) | inactive | 17.2 µM (active) and 7.7 µM (active) and 48.6 µM (active) | 19.3 µM (active) and 13.7 µM (active) and 17.2 µM (active) | 17.2 µM (active) and 15.4 µM (active) | inactive | 9.67 µM (active) and 1.37 µM (active) and 13.7 µM (active) | – | – | 15.5 µM (active) and 9.79 µM (active) and 19.5 µM (active) | –
CC1(C)Cc2cccc(O)c2O1 | inactive | inactive | inactive | inactive | inactive | – | inactive | inactive | inactive | inactive | – | – | inactive | inactive
CCOP(=S)(OCC)OP(=S)(OCC)OCC | inactive | inactive | inactive | inactive | – | – | inactive | inactive | inactive | inactive | inactive | inactive | inactive | inactive
COP(=S)(OC)SCn1nnc2ccccc2c1=O | inactive | 60 µM (active) | – | – | 39.1 µM (active) and 39.9 µM (active) | – | inactive | inactive | – | inactive | 61.1 µM (active) | inactive | inactive | inactive
OCCOCCO | inactive | inactive | inactive | inactive | – | inactive | inactive | inactive | inactive | inactive | – | – | inactive | –
CCOP(=S)(OCC)SCn1c(=O)oc2cc(Cl)ccc21 | inactive | inactive | inactive | – | 38.2 µM (active) | – | inactive | inactive | 58.4 µM (active) and 24.3 µM (active) | inactive | – | – | inactive | inactive
Oc1ccc(Cl)cc1Cl | inactive | inactive | inactive | inactive | – | inactive | inactive | inactive | inactive | inactive | inactive | inactive | inactive | –
CC(O)CN(CC(C)O)CC(C)O (stereo not given) | inactive | inactive | inactive | inactive | – | – | inactive | inactive | inactive | inactive | – | – | inactive | inactive
C[C@]12CC[C@H]3[C@@H](CCC4=CC(=O)CC[C@@H]43)[C@@H]1CC[C@@H]2O | inactive | 48.1 µM (active) | inactive | inactive | – | inactive | inactive | inactive | inactive | inactive | – | – | inactive | inactive
CCCCSP(=O)(SCCCC)SCCCC | inactive | inactive | inactive | inactive | inactive | – | inactive | inactive | 23.8 µM (active) and 8.63 µM (active) | inactive | – | – | inactive | –
CC(C)(O)C(=O)Nc1ccc([N+](=O)[O-])c(C(F)(F)F)c1 | inactive | inactive | inactive | inactive | – | inactive | inactive | inactive | – | inactive | 27.9 µM (active) | inactive | inactive | inactive
